According to PubChem BioAssay (NCATS):
Records with an inconclusive call do not appear. The source made the active and inactive calls. Calls come from the whole dose curve; as a rule, active = well fitted inhibition curve with a large enough effect; inconclusive = small, poorly fitted or top-dose-only effect; inactive = no such curve, though single readings can be large or run the other way.

Assay: qHTS assay to identify inhibitors of the type 1 interferon - major histocompatibility complex class I in skeletal muscle: Counter screen cell viability and HiBit confirmation (AID 1347412); note: nearly all actives have a fitted effect of over 60% in size
Conditions: iHSKM muscle cells + IFN-b, HiBiT or CellTiter-Glo, 24 h; Viability
In short: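 Myoblasts (C25cl48, HLA-B HiBiT) seeded in medium without dexamethasone, IFN-b 4 ng/ml added except unstimulated columns; 1 hr later compounds pinned (12-pt 1:3, top 46 uM final). Incubated 24 hrs, lysed 10 min, luminescence measured.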
% is set by controls: 0 for no effect and ±100 for the full control effect; potency is the fitted concentration of half-maximal effect.

SMILES	Potency
Cc1ccc(C(=O)Nc2ccc(CN3CCN(C)CC3)c(C(F)(F)F)c2)cc1C#Cc1cnc2cccnn12	15.7 µM (active)
CCn1nnc2c(N3CCOCC3)nc(-c3ccc(NC(=O)Nc4ccc(C(=O)N5CCN(C)CC5)cc4)cc3)nc21	0.991 µM (active)
COc1cccc2c(NCc3ccccc3)nc(-n3c(N)nc4ccccc43)nc12	17.6 µM (active)
COc1cc2c(Oc3ccc4[nH]c(C)cc4c3F)ncnc2cc1OCCCN1CCCC1	19.8 µM (active)

Same assay, conditions: iHSKM muscle cells + IFN-b, HiBiT or CellTiter-Glo, 24 h; Viability; at 45.9 µM (top of the series)

SMILES	activity change, negative = inhibition
Cc1cc(C(=O)N2CCN(c3cccc(Cl)c3)CC2)n(-c2ccccc2)n1	-19.8% (inactive)
OCCCNc1cc(-c2ccnc(Nc3cccc(Cl)c3)n2)ccn1	15.1% (inactive)
O=C(Nc1cn[nH]c1-c1nc2ccc(CN3CCOCC3)cc2[nH]1)NC1CC1	61.5% (inactive)
COc1ccc(F)c(F)c1C(=O)c1cnc(NC2CCN(S(C)(=O)=O)CC2)nc1N	14.1% (inactive)
N#CCNC(=O)c1ccc(-c2ccnc(Nc3ccc(N4CCOCC4)cc3)n2)cc1	-6.53% (inactive)
COc1cccc2nc(-c3cccs3)nc(NN3C(=O)C=C(C)C3=O)c12	41.4% (inactive)
CC[C@@]1(O)C(=O)OCc2c1cc1n(c2=O)Cc2cc3cc(O)ccc3nc2-1	8.39% (inactive)
Cc1nc(Nc2n[nH]c3c2CN(C(=O)N[C@H](CN(C)C)c2ccccc2)C3(C)C)c2sccc2n1	5.01% (inactive)
COC(=O)Nc1nc2ccc(C(=O)c3ccc(F)cc3)cc2[nH]1	-28.8% (inactive)
CC(C)c1nn(-c2c(Cl)cccc2Cl)c2nc(Cc3ccc(OCCO)cc3)[nH]c(=O)c12	27.7% (inactive)
